Screens: PubChem BioAssay, several laboratories
14-3-3 Bad inh = disrupts binding of bovine 14-3-3 zeta to phospho-Bad peptide; AID 781; 220,000 compounds, 0.71% hits; P63103; TR-FRET 14-3-3zeta/Dy647-pBad peptide displacement, 1 h; inhibition, % at 21.7 µM;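 active means inhibition above about 70%, limit read from the data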;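 further: 0% = full 14-3-3 plus peptide FRET controls and 100% = background without 14-3-3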
Target sequence (P63103 whole entry, looked up): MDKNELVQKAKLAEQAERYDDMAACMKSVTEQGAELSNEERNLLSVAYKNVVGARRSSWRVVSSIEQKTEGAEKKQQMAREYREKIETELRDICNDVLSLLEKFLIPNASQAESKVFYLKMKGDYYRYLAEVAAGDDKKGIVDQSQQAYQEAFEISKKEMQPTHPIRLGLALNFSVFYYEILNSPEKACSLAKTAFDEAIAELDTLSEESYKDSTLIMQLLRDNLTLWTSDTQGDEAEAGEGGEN
dFosB act-1 = mouse delta FosB homodimer activation | activation, % at 25 µM | purified delta FosB, TAMRA-CDK5 oligo fluorescence polarization; percent of positive-control signal above neutral wells | P13346 | 340,000 compounds, 0.99% hits | AID 493131;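 active means mean activation above about 17%, with every replicate also reaching it, limit read from the data, passing the limit was not always enough; inconclusive means only one of the two conditions met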
HMGR II inh = E. faecalis class II HMG-CoA reductase inhibition; purified E. faecalis HMGR, NADPH absorbance 340 nm kinetic; inhibition, % at 10 µM; 190,000 compounds, 0.41% hits;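 active means inhibition above a set limit, the median over all tested compounds plus 3 SD, cut at about 9.5% in these data; inconclusive means no clear call, values can overlap the other calls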;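 further: enzyme runs in reverse so mevalonate oxidation gives rising NADPH absorbance; 0% = complete reaction with DMSO and 100% = background rate lacking mevalonate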
NCF1 inh = blocks human p47phox regulatory protein of NADPH oxidases; AID 1274; inhibition, % at 24.7 µM; 220,000 compounds, 0.53% hits; p47phox/p22phox peptide binding, fluorescence polarization, 2 h;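 active means inhibition above about 30%, limit read from the data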;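 further: 0% = p47phox with labelled peptide and 100% = labelled peptide alone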
Target sequence (P14598 whole entry, looked up): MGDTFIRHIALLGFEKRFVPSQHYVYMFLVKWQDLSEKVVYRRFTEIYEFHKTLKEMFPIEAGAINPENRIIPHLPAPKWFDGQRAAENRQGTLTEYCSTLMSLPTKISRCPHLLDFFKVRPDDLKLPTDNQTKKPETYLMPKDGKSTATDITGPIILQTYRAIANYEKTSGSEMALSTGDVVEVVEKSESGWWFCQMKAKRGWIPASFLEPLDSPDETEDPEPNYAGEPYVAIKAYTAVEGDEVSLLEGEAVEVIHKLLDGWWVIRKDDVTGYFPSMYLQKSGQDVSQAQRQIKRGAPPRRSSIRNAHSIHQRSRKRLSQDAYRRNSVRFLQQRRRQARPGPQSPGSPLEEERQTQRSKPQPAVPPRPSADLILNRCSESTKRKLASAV
dFosB act-2 = enhances mouse delta FosB homodimer binding to DNA; shares compounds with dFosB act-1; purified delta FosB, TAMRA-CDK5 oligo fluorescence polarization; normalised: neutral wells 0, positive control 100; AID 588690; activation, % at 24.9 µM; 2,400 tested, under 10 active;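 active means highest replicate activation at or above 34% and every replicate reaching that threshold; inconclusive means meets only one of the two criteria; inactive means meets neither criterion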;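 further: higher polarization means more probe DNA bound by delta FosB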
An asterisk follows results filed as active. This is a sample that favours compounds with a hit; in the whole collection about 1.9% have one here.

Results for CN(C)CCN(C(=O)c1ccco1)c1nc2cc3c(cc2s1)OCCO3 ?
dFosB act-1: 30.2*; dFosB act-2: -4.3

What do the screens show for `CN(C(=O)C1CCCO1)c1nnc(-c2cnccn2)s1` (stereo not drawn)?
14-3-3 Bad inh: 11.0; dFosB act-1: 2.8; HMGR II inh: 1.2; NCF1 inh: -0.3

How did CCc1cccc2c(C(=O)COC(=O)/C=C/c3ccc(O)c(OC)c3)c[nH]c12 do in these assays?
14-3-3 Bad inh: 1.7; dFosB act-1: -3.4; HMGR II inh: 3.2; NCF1 inh: -37.4

What do the screens show for `COC(=O)c1ccc(NC(=O)Cn2cnc3c(nnn3-c3cccc(OC)c3)c2=O)cc1`?
14-3-3 Bad inh: 10.4; dFosB act-1: 36.8*; HMGR II inh: 0.7; NCF1 inh: 7.4; dFosB act-2: -0.2

How did CC(Oc1ccccc1)C(=O)NNC(=O)c1cccs1 (stereo not drawn) do in these assays?
14-3-3 Bad inh: -3.8; dFosB act-1: -5.7; NCF1 inh: 2.3

Results for COc1ccc(/C=N/NC(=O)c2nnn(-c3nonc3N)c2-c2cccc(OC)c2)cc1 ?
dFosB act-1: -0.7

What do the screens show for `CCOc1ccc(NC(=O)CC2C(=O)N(c3ccc(OC)c(Cl)c3)C(=S)N2C2CC2)cc1` (stereo not drawn)?
dFosB act-1: 28.4*; dFosB act-2: 5.6

What do the screens show for `Cc1ccsc1C(=O)NNC(=O)c1ccc(NS(=O)(=O)c2cccs2)cc1`?
dFosB act-1: -6.8

What do the screens show for `Cc1cccc(C(=O)Nc2ccc(C(=O)N/N=C/c3ccc4c(c3)OCO4)cc2)c1`?
dFosB act-1: 15.7

What do the screens show for `Cn1cc(/C=N/NC(=O)c2cc3cc(Br)ccc3o2)c2ccccc21`?
14-3-3 Bad inh: 2.4; NCF1 inh: -20.7

What do the screens show for `COc1ccc(OC)c(NC(=O)COC(=O)c2ccc(-n3cnnn3)cc2)c1`?
14-3-3 Bad inh: -2.2; dFosB act-1: 3.3; HMGR II inh: -1.0; NCF1 inh: -3.5

What do the screens show for `O=C(COC(=O)/C=C/c1cccc(C(F)(F)F)c1)NC(c1ccccc1)c1ccccc1`?
14-3-3 Bad inh: -4.8; dFosB act-1: 26.3*; HMGR II inh: -2.6; NCF1 inh: -13.9; dFosB act-2: 4.9

What do the screens show for `O=C(CSc1ncnc2[nH]ncc12)Nc1nc(-c2ccc(F)c(F)c2)cs1`?
14-3-3 Bad inh: 73.8*; dFosB act-1: 33.1*; HMGR II inh: 7.7; NCF1 inh: -75.4; dFosB act-2: -0.6

Results for O=c1[nH]c(/C=C/c2cccc3ccccc23)nc2ccccc12 ?
14-3-3 Bad inh: 58.1; dFosB act-1: 25.5*; HMGR II inh: -0.6; NCF1 inh: 53.8*; dFosB act-2: -1.5

What do the screens show for `CCOc1cc(/C=N\NC(=O)Cc2ccccc2)ccc1OCC(=O)Nc1ccc(C)c(C)c1`?
14-3-3 Bad inh: 0.7; dFosB act-1: 24.0*; HMGR II inh: 1.9; NCF1 inh: -5.8; dFosB act-2: 3.1

How did CCN(CC)CCNC(=O)CCc1c(C)nc2c(c(C)nn2-c2ccc(C)c(C)c2)c1C do in these assays?
dFosB act-1: 19.6*; dFosB act-2: 1.2

How did CNc1ccc([N+](=O)[O-])cc1-c1nc2ccccc2[nH]c1=O do in these assays?
14-3-3 Bad inh: 72.7*; dFosB act-1: 39.7*; NCF1 inh: 19.4; dFosB act-2: 0.9

What do the screens show for `COc1ccc(C(=O)COC(=O)c2sc(C)nc2C)cc1F`?
dFosB act-1: -13.7

What do the screens show for `C=CCOc1ccc(CN(C)CC(O)COc2cccc3ccccc23)cc1` (stereo not drawn)?
dFosB act-1: 19.2*; dFosB act-2: 1.8

How did COc1ccc(OC)c(C2=NOC(C(=O)Nc3cccc(C(C)=O)c3)C2)c1 (stereo not drawn) do in these assays?
14-3-3 Bad inh: -0.6; dFosB act-1: -12.7; HMGR II inh: -2.8; NCF1 inh: 3.1

How did O=C(NCc1ccc2c(c1)OCO2)C1CCN(c2nccc(C(F)(F)F)n2)CC1 do in these assays?
14-3-3 Bad inh: -9.7; dFosB act-1: 18.3*; NCF1 inh: -0.2; dFosB act-2: -13.7

How did COc1ccc(Cl)cc1C(=O)OCC(=O)Nc1sccc1C(N)=O do in these assays?
dFosB act-1: -5.4

Results for COc1cccc(C(=O)Nc2nnc(SCC(=O)NC3CC3)s2)c1 ?
dFosB act-1: 52.6*; dFosB act-2: -2.0

Results for CCOc1cc(/C=N\Nc2ccc([N+](=O)[O-])cc2)ccc1OCC(=O)Nc1ccc(C)c(C)c1 ?
14-3-3 Bad inh: 12.2; dFosB act-1: 6.8; HMGR II inh: -3.8; NCF1 inh: -51.4

What do the screens show for `COc1ccc(C(=O)Nc2nnc(SCC(=O)NCc3ccco3)s2)cc1OC`?
dFosB act-1: 26.4*; dFosB act-2: 2.4

What do the screens show for `CC(=O)c1sc2nc(-c3cccs3)ccc2c1N`?
14-3-3 Bad inh: 2.4; dFosB act-1: -10.0; HMGR II inh: -1.2; NCF1 inh: -14.2

What do the screens show for `O=C(NCCc1csc(-c2ccccc2)n1)c1c(F)cccc1Cl`?
14-3-3 Bad inh: -15.8; dFosB act-1: -8.5; HMGR II inh: 2.4; NCF1 inh: -8.3

How did CSC1=NC(C)(C)C=C(/C=C/c2ccc(Cl)cc2)N1 do in these assays?
14-3-3 Bad inh: -9.6; dFosB act-1: -4.9; HMGR II inh: 1.7; NCF1 inh: -11.4

What do the screens show for `O=C(Nc1ccc([N+](=O)[O-])cc1)Nc1nc(-c2ccc(Cl)s2)cs1`?
14-3-3 Bad inh: 21.6; dFosB act-1: 28.7*; HMGR II inh: -2.6; NCF1 inh: -9.2; dFosB act-2: 7.4

What do the screens show for `CN1CCN(S(=O)(=O)c2cccc(C(=O)Oc3ccc(C(C)(C)C)cc3)c2)CC1`?
dFosB act-1: 23.1*; dFosB act-2: 0.2

Results for O=C(C[C@H]1C[C@H](C(=O)N2CCCCC2)[C@@]2(CCc3ccccc3)c3[nH]c4ccc(Cl)cc4c3CCN2C1=O)NCCCn1ccnc1 ?
dFosB act-1: 8.9

Results for COc1cccc(-n2cnnc2SC(C)C(=O)NC2CCCC2)c1 (stereo not drawn) ?
dFosB act-1: -2.8

How did COc1cccc2cc(-c3nc(-c4cccs4)cs3)c(=O)oc12 do in these assays?
14-3-3 Bad inh: 4.0; dFosB act-1: -0.8; HMGR II inh: -3.1; NCF1 inh: -35.1

Results for O=c1[nH]c(CN2CCc3ccccc32)nc2scc(-c3cccs3)c12 ?
14-3-3 Bad inh: 0.7; dFosB act-1: 1.4; HMGR II inh: 2.1; NCF1 inh: -37.0
